The panel holds about 83,000 compounds, 20% with a hit somewhere; the sample as a whole holds those more often.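 Activity criterion: percent growth below 10, measured after cells in 96-well plates were exposed to a single compound concentration for 48 hours.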 Values without a mark were called inactive. Activity calls are given as the source filed them.
tested on: MDA-MB-231 breast; test: NCI-60 one-dose screen, 48 h (100 = growth as untreated, 0 = no growth, -100 = all killed); settings: 10 µM unless noted

| Structure (SMILES) | growth |
| --- | --- |
| COc1cc2nc(C(=O)N3CCCCC3)cc(Nc3ccccc3)c2cc1OC | 88.6% |
| CCCOC(=O)c1ccc([N+](=O)[O-])o1 | 103% |
| COc1ccccc1S(=O)(=O)Nc1ccc2c3c(cc(-c4ccoc4)nc13)C(=O)N2C | 62.8% |
| OCc1cnccc1NC12CC3CC(CC(C3)C1)C2 | 97.6% |
| CC(=O)c1cc2c(c(O)c1C)C(=O)C(=O)c1c(O)cccc1-2 | -79.3% (active) |
| Cc1ccc2oc(=O)cc(C3C(C#N)=C(N)Oc4c3ccc3ccccc43)c2c1 (centres undefined) | 81.9% |
| COc1ccc(-c2coc3c(CO)c(O)ccc3c2=O)cc1 | 25% |
| CCOc1ccccc1C(=O)N1CCN(c2cc(Cl)cc(Cl)c2)CC1 | 6.62% (active) |
| CCCCNC(=O)Oc1ccc(/C(=C(/CC)Cc2ccccc2)c2ccc(OCCCN(C)C)cc2)cc1 | 78.9% |
| C=C1C(=O)O[C@H]2[C@H]1CC/C(COC(=O)c1ccc(C#N)cc1)=C\CC[C@@]1(C)O[C@@H]21 | 2.94% (active) |
| O=C(Nc1ccc(F)cc1)Nc1ccc(Br)c(C(F)(F)F)c1 | 7.99% (active) |
| CCn1c(SC)nnc1-c1cc2c([nH]c3ccccc32)c(-c2cccc(O)c2)n1 | 23.1% |
| COc1ccccc1S(=O)(=O)Nc1ccc2c3c(cc(-c4cnn(C5CC5)c4)nc13)C(=O)N2C | 52.8% |
| Nc1nc(Nc2ccc(OCc3cccc(F)c3)cc2)c2c(n1)[nH]c1ccc(O)cc12 | -67.9% (active) |
| CCn1c(SCC(=O)c2ccc(Br)cc2)nnc1-c1cc2c([nH]c3ccccc32)c(-c2cccc(O)c2)n1 | 75.4% |
| O=C(Cn1c2ccccc2c2ccncc21)N/N=C/c1c[nH]c2ccccc12 | 19.6% |
| CC(=O)c1cc2c(N)c(C(=O)Nc3cccc(Cl)c3)sc2nc1C | 87.5% |
| S=c1[nH]nc(Cn2c3ccccc3c3ccncc32)o1 | 100% |
| COc1ccccc1S(=O)(=O)Nc1ccc2c3c(cc(-c4cnn(C)c4)nc13)C(=O)N2C | 40.7% |
| CCNC(=O)Oc1ccc(/C(=C(/CC)Cc2ccccc2)c2ccc(OCCN3CCOCC3)cc2)cc1 | 71.4% |

| Structure (SMILES) | growth |
| --- | --- |
| COc1ccc(-c2cc3ccc(N(C)C)cc3nc2N)c(F)c1 | 48.5% |
| C=C1C(=O)O[C@H]2[C@H]1CC/C(COC(=O)c1ccc(Br)cc1)=C\CC[C@@]1(C)O[C@@H]21 | -56% (active) |
| CC(=O)O[C@@H]1[C@@H](OC(C)=O)[C@H](OC(C)=O)CO[C@H]1Nc1cccc2ccccc12 | 89% |
| COc1ccc(C2CC(c3cc(Cl)c(C)cc3OC)=NN2c2ccc(S(N)(=O)=O)cc2)cc1OC (centres undefined) | 84.6% |
| C=C1C(=O)O[C@H]2[C@H]1CC/C(COC(=O)c1cc(OC)c(OC)c(OC)c1)=C\CC[C@@]1(C)O[C@@H]21 | -39% (active) |
| O=C(CNc1cccnc1)Nc1ccc(C(=O)/C=C/c2ccc(Cl)cc2)cc1 | 77% |
| C/C(=N/NC(=O)Cn1c2ccccc2c2ccncc21)c1cccs1 | 97.4% |
| COc1ccc(/C=N/C2=NNC(C)(c3ccccc3O)N2C(Cc2c[nH]c3ccccc23)C(=O)O)cc1 (centres undefined) | 28.8% |
| O=C(Nc1ccc(Cl)c(Cl)c1)Nc1ccc(Cl)c([N+](=O)[O-])c1 | -62.6% (active) |
| COc1ccc(C(=O)Cn2cnc3c(Nc4cc(C(=O)Nc5ccc(N6CCN(CCO)CC6)cc5)ccc4C)ncnc32)cc1 | 110% |
| O=[N+]([O-])c1ccc(NS(=O)(=O)c2ccccc2)c2ccccc12 | 70.1% |
| FC(F)(F)c1cn(CCN2CCOCC2)c2ncnc(Cl)c12 | 63.8% |
| CN1C(=O)C2(SCC(C(=O)NCC(=O)OC(C)(C)C)N2C(=O)C2CCCCC2)c2ccccc21 (centres undefined) | 100% |
| C=C1C(=O)O[C@H]2[C@H]1CC/C(COC(=O)c1cccc3ccccc13)=C\CC[C@@]1(C)O[C@@H]21 | -67.7% (active) |
| C=C1C(=O)O[C@H]2[C@H]1CC/C(COC(=O)c1ccc(Cl)nc1)=C\CC[C@@]1(C)O[C@@H]21 | -2.63% (active) |
| CCOc1cccc(Nc2nc(N)nc3[nH]c4ccc(O)cc4c23)c1 | 54.8% |
| Cc1ccc2c(C3C(C#N)=C(N)Oc4cc5ccccc5cc43)cc(=O)oc2c1 (centres undefined) | 50.6% |
| CC(C(=O)O)N1C(N)=NNC1c1ccccc1O (centres undefined) | 76.6% |
| Cc1cc(N2CCOCC2)nc(N(CCNc2ccnc3cc(Cl)ccc23)Cc2ccco2)n1 | 7.62% (active) |
